TRb SRC2 PPI – disrupts binding of human TR beta to SRC2; P10828; TRbeta-SRC2 peptide binding, fluorescence polarization; receptor liganded with 1 µM T3; Potency, µM (series often up to 106 µM), for the others: at the top dose activity change, negative = inhibition, most hits filed as inhibitors; 280,000 compounds, 0.065% hits;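 further: plate controls were bound peptide for no effect and peptide without receptor for full effect; nearly all actives have a fitted effect of over 50% in size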
Target sequence (P10828 whole entry, looked up): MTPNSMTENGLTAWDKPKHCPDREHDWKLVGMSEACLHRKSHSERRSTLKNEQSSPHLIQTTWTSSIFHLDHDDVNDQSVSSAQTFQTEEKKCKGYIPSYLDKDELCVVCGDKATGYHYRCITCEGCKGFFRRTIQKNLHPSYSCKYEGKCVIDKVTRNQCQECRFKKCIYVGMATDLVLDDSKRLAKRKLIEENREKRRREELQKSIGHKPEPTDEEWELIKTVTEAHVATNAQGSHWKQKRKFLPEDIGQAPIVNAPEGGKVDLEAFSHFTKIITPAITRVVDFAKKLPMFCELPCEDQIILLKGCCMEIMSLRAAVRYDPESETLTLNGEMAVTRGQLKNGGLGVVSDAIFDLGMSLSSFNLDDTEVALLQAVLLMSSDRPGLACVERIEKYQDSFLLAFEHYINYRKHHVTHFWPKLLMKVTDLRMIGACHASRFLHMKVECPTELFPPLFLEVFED
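Human TRb ligand-binding domain (0.6 uM) is mixed with 20 nM Texas Red SRC2 peptide and 1 uM T3; after compound addition and 5 hr at ambient temperature, polarization is measured and normalized to unbound and bound controls.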
Tau fluor cs – counter-screen for tau fibril formation inhibitors; tau K18 P301L Alexa594 fluorescence, heparin fibrillization; Potency, µM (series often up to 57.7 µM), inactives show top-dose activity change, negative = decrease; 280,000 compounds, 0.93% hits; further: nearly all actives have a fitted effect of over 55% in size
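Human tau K18 P301L (15 uM unlabeled, 0.24 uM Alexa 594-labeled) in 100 mM sodium acetate pH 7 with 20 uM heparin, 6 hr at 37 C. ThT 30 uM added, 1 hr ambient; Alexa 594 FP and total fluorescence read at 555/632 nm.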
TexasRed fluor – Texas Red fluorescence interference in TRb-SRC2 counter-screen; TRb/SRC2 Texas Red total fluorescence interference; Potency, µM (titrated, usually from 106 µM), inactives show at the highest dose fluorescence change, negative = quenching; 280,000 compounds, 0.29% hits; AID 1479; active means well fitted curve in either direction with a large enough effect; inconclusive means small, poorly fitted or top-dose-only effect
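Human TRb ligand-binding domain at 0.6 uM with 20 nM Texas Red SRC2 peptide in Tris buffer containing 1 uM T3 and 5% DMSO, incubated with compound 5 h at ambient temperature. Total fluorescence (555/632 nm) calculated as parallel + 2 × perpendicular.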
Tau FP inhib – blocks human tau fibril formation measured by polarization; 280,000 compounds, 0.39% hits; K18 P301L tau heparin fibrillization, Alexa594 FP, 6 h; AID 1468; Potency, µM (top dose mostly 57.7 µM), without a hit: at the highest dose activity, negative = inhibition, usual class: inhibitors; further: nearly all actives have a fitted effect of over 55% in size
Target sequence (P10636 561-689 P618L limits assumed): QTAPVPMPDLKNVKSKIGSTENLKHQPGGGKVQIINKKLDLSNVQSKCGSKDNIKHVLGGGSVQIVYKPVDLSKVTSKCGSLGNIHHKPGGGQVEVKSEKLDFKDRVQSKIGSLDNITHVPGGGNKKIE
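Human K18 P301L fragment (15 uM unlabeled plus 0.24 uM Alexa 594-labeled) in 100 mM sodium acetate pH 7 with compound, aggregation induced by 20 uM heparin for 6 hr at 37 C. ThT (30 uM) added for 1 hr, then Alexa 594 FP read.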
Tau fibril ThT – blocks human tau fibril formation measured by thioflavin T; 270,000 compounds, 2.1% hits; Potency, µM (series often up to 57.4 µM), for inactives: at the top dose activity, negative = inhibition, most hits filed as inhibitors; AID 1460; recombinant tau K18 P301L (four-repeat tau fragment), heparin-induced fibrillization, ThT fluorescence; further: nearly all actives have a fitted effect of over 55% in size
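Heparin-induced fibrillization of the P301L-mutant K18 repeat-domain fragment of human tau was followed by ThT binding in quantitative high-throughput format.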
* marks the source's active call; other numbers are inactive results; ? = inconclusive; . = no result shown; [ ] = dose if it differs, or a comment. Hits are enriched below; roughly 3.1% of the tested compounds scored in any of these assays. Unless noted, the call rests on the fitted dose curve; in most records, active means well fitted curve in the direction sought with a large enough effect; inconclusive means small, poorly fitted or top-dose-only effect, or another doubt; inactive means no such curve, though single readings can be large; an effect the other way counts as inactive or inconclusive. Unless noted, on the % scale 0 is the no-effect control and ±100 the full control effect; potency means the concentration at half of the fitted maximal effect.

SMILES	TRb SRC2 PPI	Tau fluor cs	TexasRed fluor	Tau FP inhib	Tau fibril ThT
O=C(/C=C/c1ccc(Br)cc1)NC(=S)NNC(=O)c1ccco1	-6%	-29%	-1%	1%	16µM*
Cc1ccc(N/C=C/C(=O)c2ccco2)c(O)c1	1%	-23%	-1%	2%	3.5µM*
Cc1ccn2c(Nc3ccccc3)c(-c3c[nH]c4ccccc34)nc2c1	0%	11µM*[quencher]	?	?	?
COC(=O)CCC(=O)OC1(C)C(=O)C2=CN(Cc3ccccc3)C(c3ccc(OC)cc3)=CC2=C(Br)C1=O (stereo not given)	1%[11.2 µM]	-8%[11.6 µM]	-3%[11.2 µM]	7%[11.6 µM]	-3%[11.5 µM]
Nc1ccc(S(N)(=O)=O)cc1N	3%	?	-1%	-17%	13µM*
O=c1c(O)c(-c2ccc(O)cc2)oc2ccc(O)cc12	6%	-22%	-8%	-12%	?
CCNC(=S)N1CCN(c2ccc([N+](=O)[O-])cc2)CC1	4%	-5%	0%	2%	5.6µM*
COc1ccccc1NS(=O)(=O)c1cc([N+](=O)[O-])ccc1N/N=C/c1c[nH]c2ccccc12	-16%	-78%	-2%	4%	2.8µM*
COc1ccc(-c2nnc3n2N=C(c2cc(OC)ccc2OC)CS3)cc1	-4%	.	-1%	.	.
CCCCCCc1ccc(-c2ncc(N)cn2)cc1	-2%	14µM*[quencher]	-1%	7%	-20%
COc1ccc(-c2csc(Nc3cccnc3)n2)cc1	1%	?	-1%	?	?
Nc1[nH]n2c(=O)c3c(nc2c1N=Nc1ccccc1)CCCC3	6%	?	-3%	1%	4.5µM*
COc1cc(/C=N/NC(=O)C(Cc2c[nH]c3ccccc23)NC(=O)OCC(C)C)cc([N+](=O)[O-])c1O (stereo not given)	-4%	-27%	-2%	12%	14µM*
COc1cccc2c1C(=O)c1c(O)c3c(c(O)c1C2=O)C[C@](O)(C(C)=O)C[C@H]3O[C@@H]1C[C@H](N)[C@H](O)[C@H](C)O1	13µM*	.	14µM*[fluorescent]	.	.
Cc1ccc(NC(=O)c2ccc(NCCCN3CCOCC3)c([N+](=O)[O-])c2)cc1Cl	5%	?	-4%	-1%	13µM*
COC(=O)c1c(NC(=O)C(Cl)Cl)sc2c1C(C(=O)OC)CC2 (stereo not given)	4%	-26%	0%	3%	?
N#C/C(=C\c1ccc(N2CCCC2)c([N+](=O)[O-])c1)c1nc2ccccc2[nH]1	1%	?	-2%	-5%	2µM*
O=C(C[n+]1ccc(CCSc2ccc(F)cc2)cc1)c1ccccc1	-3%	-14%	0%	?	28µM*
CCc1cc(/C(Cc2ccc3ccccc3n2)=N\O)c(O)cc1O	8%	22µM*[quencher]	-7%	-9%	-14%
COc1ccccc1NC1=C(Cl)C(=O)N(c2ccccc2)C1=O	0%	-22%	-1%	-6%	?
COc1ccc(-c2[nH]c(-c3ccc(F)cc3)nc2SCC(=O)NC2CCCC2)cc1	2%	-3%	-2%	5%	8%
CN1CCSc2ccc(C(=O)Nc3cccc(F)c3)cc21	9%	22µM*[quencher]	-2%	?	?
COc1ccc(/C=C/C(=O)c2ccc(O)cc2O)cc1OC	-3%	-18%	0%	-14%	7.1µM*
COc1ccc(CNC(=O)Nc2ccc([N+](=O)[O-])cc2)cc1	0%	.	-1%	.	.
Oc1c(Cl)cc(Cl)cc1C(C#Cc1ccccc1)N1CCOCC1 (stereo not given)	-2%	?	-1%	-4%	14µM*
SMILES	TRb SRC2 PPI	Tau fluor cs	TexasRed fluor	Tau FP inhib	Tau fibril ThT
CCOc1cccc(CNCCO)c1OCc1ccc(Cl)cc1Cl	-14%	-8%	-2%	0%	-12%
CN(C)c1ccc(/C=N/NC(=O)c2cc(=O)[nH]c3ccccc23)cc1	2%	-1%	2%	7%	-12%
Cc1c(C(=O)O)cccc1-c1ccc(/C=N/Nc2ccc(Br)cc2)o1	1%	?	-7%	-12%	11µM*
CCN(CC)c1ccc(NC(=O)C2COc3ccc(OC)cc3C2)c(C)c1 (stereo not given)	6%	-20%	7%	11%	?
CCOC(=O)N1CCC(Nc2c(Nc3ccc(F)cc3)c(=O)c2=O)CC1	0%	-20%	1%	?	-9%
Cc1ccc(NC(=O)c2sc3nc(-c4cccs4)ccc3c2N)cc1F	0%	?	-3%	-9%	?
COC(=O)c1ccc(C#CC(NP(=O)(c2ccccc2)c2ccccc2)c2ccccc2)cc1 (stereo not given)	-7%	-12%	-17%	4%	-17%
[O-][n+]1c2c(c3c4non(O)c4ccc31)CCCC2	-1%	?	-8%	10%	14µM*
CCOc1cc(/C=N/Nc2ccc(C(=O)O)cc2)ccc1OC(=O)c1ccccc1C	0%	0.71µM*[quencher]	-4%	?	.
O=C(NNc1ccc(O)cc1)c1ccc(Br)cc1	-4%	?	1%	?	16µM*
O=C(Nc1cccc(C(F)(F)F)c1)c1cc(CN2CCOCC2)on1	-18%	4%	?	4%	-1%
COC(=O)c1cc(Nc2nc3ccccc3nc2NS(=O)(=O)c2ccc(C)cc2)ccc1Cl	-4%	?	-1%	-14%	?
N=C1/C(=C\c2ccc(-c3cc(Cl)cc(Cl)c3)o2)C(=O)N=C2SC=C(c3ccccc3)N12	-7%	-25%	0%	5%	4µM*
O=c1cc(-c2ccccc2)oc2ccccc12	1%[201 µM]	.	2%[201 µM]	.	.
CCN1C(=O)/C(=C2/C=CC=CN2C)SC1=S	7%	-10%	-4%	-3%	?
NS(=O)(=O)c1ccc(N/N=C/c2cn(-c3ccccc3)nc2-c2ccccc2)c([N+](=O)[O-])c1	5%	18µM*[quencher]	3%	4%	16µM*
Cc1ccc(NC(=S)NC(=O)c2ccc(-c3ccc(Cl)cc3)o2)c(O)c1	4%	5%	2%	9%	11%
CCN(CC)C(=O)CSc1nc2ccccc2c(=O)n1-c1cccc(OC)c1	-9%	-8%	-1%	0%	-14%
CCCCCCCCCCCC1=C(O)C(=O)C=C(O)C1=O	-8%	11µM*[quencher]	-4%	20µM*	10µM*
CCOC(=O)c1c(NC(=O)CSc2nnnn2-c2ccc(OC)cc2)sc(C)c1C	0%	-27%	-2%	?	32µM*
O=C1SC(Cc2ccccc2)C(=O)N1c1ccccc1 (stereo not given)	-9%	-6%	-5%	1%	-8%
O=C(Nc1ccc(-n2ccc(C(F)(F)F)n2)cc1)Nc1cccc(Cl)c1	6%	?	-1%	3.5µM*	13%
N#Cc1cccc(-n2nnnc2-c2ccccn2)c1	5%	14µM*[quencher]	-12%	-2%	6.3µM*

Screening results deposited in PubChem by National Center for Advancing Translational Sciences (NCATS).
